Bioassay records (PubChem)
Only some compounds are listed: those with a hit (about 6.5% of all), similar ones and a draw of the others.
HT1080NT lethal: kills 2HG-producing HT-1080-NT fibrosarcoma cells | 360,000 compounds, 1.6% hits | Potency, µM (series often up to 46.1 µM), for the others: at the highest dose activity, negative = less viability, hits mostly cytotoxic | HT-1080-NT fibrosarcoma viability, CellTiter-Glo ATP luminescence, 48 h | AID 686970;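 further: NT is the 2HG producing partner of a matched IDH1 knockdown line; potency means the concentration at half of the fitted maximal effect; 0% = DMSO-treated cells and -100% = media-only wells without cells; nearly all actives have a fitted effect of over 55% in size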
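A 48-hour cytotoxicity screen used HT-1080-NT cells plated 2 hours before compound delivery. ATP-based CellTiter-Glo luminescence measured viability, normalized to DMSO and no-cell controls.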
Giardia kill: kills Giardia lamblia; Giardia lamblia trophozoite viability; activity change, % at 7.66 µM, hits read low; 340,000 compounds, 0.15% hits; AID 540267; in the data active means activity change below about -80%; inconclusive means between about -30% and that limit;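 further: parasites exposed to compound for two days anaerobically before the ATP read; on the % scale 0 is the no-effect control and ±100 the full control effect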
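Trophozoites 100 cells/well + cpd; 48 hrs, 37 deg C, anaerobic. ATPLite 1-Step added, 15-30 min RT, luminescence read (ATP-based viability).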
IL1B secr inh: blocks inflammasome-driven IL-1 beta release | THP-1 LPS/ATP IL-1B secretion, AlphaLISA, 16 h; stronger effect = lower value | activity change, % at 57.5 µM | 360,000 compounds, 4.7% hits | AID 743279; in the data active means activity change below about -50%; inconclusive means mostly about -30% to -49%; further: on the % scale 0 is the no-effect control and ±100 the full control effect
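THP-1 cells pretreated 1 hr with compounds (up to 57.5 uM final), then stimulated with LPS (250 ng/mL final) plus ATP (1.25 mM final); secreted IL-1B measured by AlphaLISA after 16 hr, decreased signal indicating inhibition.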
HT1080 IDH1KD tx: toxicity to HT-1080 IDH1 knockdown cells (counter line) | AID 686971 | HT-1080 IDH1 knockdown viability, ATP luminescence, 48 h | Potency, µM (highest dose often 46.1 µM), for inactives: top-dose activity, negative = toxicity, hits mostly cytotoxic | 360,000 compounds, 2% hits;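 further: potency means the concentration at half of the fitted maximal effect; 0% = DMSO wells and -100% = cell-free medium wells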
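HT-1080-IDH1KD cells (IDH1 knocked down), 750/well in RPMI with 5% FBS, treated with compound 48 h at 37 degrees C. Viability by CellTiter-Glo luminescence, normalised to DMSO and no-cell wells; concentration-response curves classed.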
HepG2 viability: counter-screen for TGF-b inhibitors: cytotoxicity in HepG2 cells | HepG2 CAGA-GFP viability, ATP luminescence, 18 h | 410,000 compounds, 0.76% hits | Potency, µM (highest dose often 46.1 µM), for inactives: at the top dose activity change, negative = cytotoxicity, usual class: cytotoxic; further: potency means the concentration at half of the fitted maximal effect
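CellTiter-Glo luminescence gave cytotoxicity after 18 hours at 37 degrees C. The cells were HepG2 CAGA-GFP in 1% FBS DMEM, stimulated with 500 pg/mL TGF-beta after compound addition. %Activity was normalised to no-cell wells (complete cell-killing) and DMSO (no toxicity), and curves were fitted and classified.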
TGFb SMAD3 inh: TGF-b pathway inhibition. HepG2 CAGA-GFP TGF-b/SMAD3 reporter, GFP fluorescence, 18 h; TGF-beta stimulated, 500 pg/mL final. Potency, µM (titrated, usually from 46.1 µM), inactives show top-dose activity, negative = inhibition, hits mostly inhibitors. 410,000 compounds, 1.2% hits. AID 588855; further: potency means the concentration at half of the fitted maximal effect; on the % scale 0 is the no-effect control and ±100 the full control effect; nearly all actives have a fitted effect of over 65% in size
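HEPG2 CAGA-GFP reporter cells (1000/well, DMEM with 1% FBS) received compounds, then recombinant TGF-beta at 500 pg/mL final for 18 hours at 37 degrees C. Per-cell GFP summed per well was normalised to unstimulated and stimulated DMSO controls before curve fitting.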
Starred values were filed as active, the others as inactive; ? = inconclusive; . = no result shown; ! = repeats disagree; [ ] = dose if it differs, or a comment. Unless noted, the call rests on the fitted dose curve; in most records, active means well fitted curve in the direction sought with a large enough effect; inconclusive means small, poorly fitted or top-dose-only effect, or another doubt; inactive means no such curve, though single readings can be large; an effect the other way counts as inactive or inconclusive.

SMILES	HT1080NT lethal	Giardia kill	IL1B secr inh	HT1080 IDH1KD tx	HepG2 viability	TGFb SMAD3 inh
COc1ccccc1NC(=O)C1CCCN(C(=O)Nc2ccc(F)cc2)C1 (stereo not given)	-11%	7	-7	-6%	-1%	-1%
COc1cc2cc3c(N)c(C(=O)NCc4ccco4)sc3nc2cc1OC	-8%	5	-58*	3%[9.24 µM]	9%	0%
Cc1ccc(NC(=O)Nc2cnccn2)cc1C	-4%	-1	29	-14%	-14%	-10%
CN(C)C(CNC(=O)CCNC(=O)c1ccccc1Cl)c1ccco1 (stereo not given)	3%	1	-1	1%	-11%	?
COC(=O)c1cc(C)sc1NC(=O)C1CC(=O)NN1Cc1ccccc1 (stereo not given)	-5%	5	10	-4%	-25%	3%
COc1ccc(-c2cnc3c(NC=O)cc(-c4cc(OC)c(OC)c(OC)c4)cn23)cc1OC	?	.	-28	?	-24%	46%
Cc1ccc(C(=O)NCC(=O)N(C)Cc2cccc(F)c2)s1	1%	31	-9	-4%	28%	5%
CN(C)CCNc1ccc2ncn3c4ccc(O)cc4c(=O)c1c23	?	11	-104*	21µM*	1%	?
Cc1ccc(Cn2c(C)cc3c(c2=O)C(c2cccs2)C(C#N)=C(N)O3)cc1 (stereo not given)	-3%	9	0	-11%	-1%	2%
CCCC1=Nc2cc(C(=O)NCCCOCC)ccc2Sc2ccccc21	1.6µM*	7	31	0.73µM*	-19%	?
CC(C)COc1ccc(CNC(=S)Nc2ccccc2)cc1Cl	-22%	-4	?	?	13µM*	11µM*
CCOC(=O)c1sc(N(Cc2ccccc2)C(=O)COC(=O)c2ccccc2O)nc1C	12%	11	0	2%	2%	-1%
O=C(NCc1ccc(Cl)cc1)C1CCN(C(=O)Cc2ccccc2)CC1	0%	-4	-5	0%	4%	0%
Cc1cccc(-c2nc(CSCC(=O)NCCc3ccc(Cl)cc3)c(C)o2)c1	.	.	.	.	-66%	13µM*
O=C(N/N=C/c1ccc([N+](=O)[O-])o1)c1cc(-c2ccc(-c3ccccc3)cc2)nc2ccccc12	?	-98*	-8	?	-8%	-14%
COc1ccc(C(=O)CSc2nnc(-c3cccnc3)n2Cc2ccco2)cc1	16%	7	?	14%	-8%	2%
CCn1c(NC(=O)c2cccs2)nc2ccccc21	?	6	14	?	-14%	-20%
NS(=O)(=O)c1cccc2c1c([N+](=O)[O-])cc1nc(O)c(O)nc12	21%	5	-11	8%	22%	11%
O=C(NCC(=O)N1CCC(Cc2ccccc2)CC1)c1ccc(Cl)cc1	-3%	-5	-52*	0%	4%	0%
COc1ccc(-c2cc(C(=O)Nc3cc(Cl)ccc3O)no2)cc1	?	-2	?	22%	2%	16%
O=C(NNc1nc(-c2ccccc2)c2cc(Br)ccc2n1)c1ccc(S(=O)(=O)N2CCCCC2)cc1	-9%	7	-6	-8%	-3%	2%
CCOC(=O)c1ccc2c(c1)n(CC)c(/C=C/N(C)c1ccccc1)[n+]2CC	6.5µM*	-8	-89*	?	-17%	0%
COc1ccc(NC(=S)Nc2nc(CC(=O)Nc3ccccc3OC)cs2)cc1	3.5µM*	4	?	5µM*	-30%	?
CCOC(=O)C1=C(C)N=c2s/c(=C/c3cccc([N+](=O)[O-])c3O)c(=O)n2C1c1ccc(OC)cc1OC (stereo not given)	0%	-80*	20	1%	-8%	7%
CC1CCCN(Cc2c(O)ccc3c(=O)c(-c4ccc(Cl)cc4)c(C(F)(F)F)oc23)C1 (stereo not given)	.	.	.	.	-1%	6%
